Potency data for 17 molecules are collected here from PubChem BioAssay AID1731 (National Center for Advancing Translational Sciences (NCATS), 2009).

Active and inactive are the calls of the source. A call without a number means that no potency is given here. Calls follow the shape of the dose curve; as a rule, active = well fitted curve in the direction sought with a large enough effect; inactive = no such curve, though single readings can be large or run the other way.

Sequence of Epidermal growth factor receptor (Homo sapiens) (P00533 whole entry, looked up): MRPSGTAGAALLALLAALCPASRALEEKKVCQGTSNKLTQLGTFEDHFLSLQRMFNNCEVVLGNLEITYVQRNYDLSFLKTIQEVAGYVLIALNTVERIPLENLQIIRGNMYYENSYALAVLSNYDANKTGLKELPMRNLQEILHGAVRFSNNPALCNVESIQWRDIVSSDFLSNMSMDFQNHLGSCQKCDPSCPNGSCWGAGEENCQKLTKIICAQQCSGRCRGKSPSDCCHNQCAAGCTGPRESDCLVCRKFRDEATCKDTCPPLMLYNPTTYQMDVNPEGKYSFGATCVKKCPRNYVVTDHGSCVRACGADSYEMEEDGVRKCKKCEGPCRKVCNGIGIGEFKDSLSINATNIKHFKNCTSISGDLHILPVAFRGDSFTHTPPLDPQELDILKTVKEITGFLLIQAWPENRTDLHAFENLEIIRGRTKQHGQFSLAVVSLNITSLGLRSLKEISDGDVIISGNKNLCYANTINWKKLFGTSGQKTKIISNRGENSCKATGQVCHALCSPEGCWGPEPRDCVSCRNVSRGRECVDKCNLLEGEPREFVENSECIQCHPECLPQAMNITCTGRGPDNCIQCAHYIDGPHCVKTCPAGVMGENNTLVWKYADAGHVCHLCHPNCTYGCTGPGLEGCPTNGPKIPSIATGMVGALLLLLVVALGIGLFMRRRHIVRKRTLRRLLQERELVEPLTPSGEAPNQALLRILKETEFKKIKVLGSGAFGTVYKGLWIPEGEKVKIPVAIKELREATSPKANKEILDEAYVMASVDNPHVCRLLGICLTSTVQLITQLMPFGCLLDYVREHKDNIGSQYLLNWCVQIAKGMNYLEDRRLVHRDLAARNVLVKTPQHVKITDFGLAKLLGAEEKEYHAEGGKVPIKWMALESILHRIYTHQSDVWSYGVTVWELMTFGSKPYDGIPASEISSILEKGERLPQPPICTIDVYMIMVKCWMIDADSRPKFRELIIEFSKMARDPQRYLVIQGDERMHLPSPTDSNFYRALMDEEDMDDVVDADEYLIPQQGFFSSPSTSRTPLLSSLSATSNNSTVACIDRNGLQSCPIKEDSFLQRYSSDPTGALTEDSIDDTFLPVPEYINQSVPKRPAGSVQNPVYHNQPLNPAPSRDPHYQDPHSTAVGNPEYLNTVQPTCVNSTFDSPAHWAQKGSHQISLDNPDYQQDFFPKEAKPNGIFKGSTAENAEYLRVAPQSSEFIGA

This assay concerns the target Epidermal growth factor receptor (Homo sapiens) (UniProt P00533). The assay is described as follows: Assay for Inhibitors of the ERK Signaling Pathway using a Homogeneous Screening Assay: EGFR Kinase Inhibition. The note with it: homogeneous biochemical assay; series mostly up to 21.9 µM. An excerpt:
qHTS Assay for Inhibitors of the ERK Signaling Pathway using a Homogeneous Screening Assay
NIH Chemical Genomics Center [NCGC]
NIH Molecular Libraries Screening Centers Network [MLSCN]
Assay Submitter (PI): Dr. Wei Zheng, NCGC/NIH
The Ras/extracellular-signal-regulated kinase (ERK) mitogen activated protein (MAP) kinase signaling pathway (ERK1/2 cascade) plays is a key role in transmitting signals from the cell surface to the nucleus (Nishida and Gotoh 1993; Chang and Karin, 2001). The cascade is initiated by the small G-protein Ras, which recruits Raf […], where activation occurs. Alternatively, this pathway can be activated by elevating intracellular cAMP.
Activation of the ERK pathway is essential in increased cell division and cell survival. Sustained and constitutive activation of the ERK pathway, however, has been linked to uncontrolled cell proliferation, increased cell survival, and tumor progression. Thus, the ERK has been as an attractive target for cancer chemotherapy in the past few years (Sebolt-Leopold and Herrera, 2004). Given its physiological and pathological importance, assessment of ERK phosphorylation has been broadly performed in both basic research and drug discovery. Most assays for the measurement of ERK phosphorylation use the antibody-based detection methods, such as western blot and ELISA. These assays require multiple reagent additions with cell wash steps and are not suitable for high-throughput screening.
The current cell-based ERK phosphorylation assay was performed using AlphaScreen platform. AlphaScreen is a two bead-based proximity-dependent chemical energy transfer luminescent assay platform. The assay reagents (ERK SureFire(TM) kit) were supplied from TGR BioSciences (Australia). In the presence of specific antibodies, phosphorylated ERK will bring "donor" and "acceptor" beads to a proximity range (<200 nm), and subsequently lead a chemical luminescent reaction upon exciting donor beads with 680 nm laser. To validate pathway hits from the cell-based assay, enzyme assays consisting of EGFR tyrosine kinase, Raf and MEK were used as a means of deciphering the enzymes of target for the prioritized group of compounds derived from the HEK-293 cell based assay. The compounds were tested against significant members of the ERK signaling pathway EGFR and EGFR mutants (EGFR L858R, EGFR T790M, and EGFR L858R T790M). In order to establish the specificity of the prioritized compounds for EGFR and EGFR mutants, the compounds were also assayed against other important ERK signaling pathway enzymes, c-RAF and MEK-1.
NCGC Assay Protocol Summary:
The HTRF kinase assay (components supplied as kit by Cisbio) was chosen for the EGFR and EGFR mutant enzyme assays that applied the time resolved fluorescence resonance energy transfer (TR-FRET) principle. A peptide substrate is labeled with a biotin that can bind to XL665 labeled streptavidin and the anti-phosphoresidue antibody is labeled with Eu+. Upon phosphorylation of the substrate, the antibody binds to phosphorylated substrate that enables TR-FRET detection in homogenous assay format.
An HTRF Kinease TK assay kit (Cisbio, Bedford, MA) was used to develop the EGFR and EGFR mutant assays (Harbert et al., 2008. Harbert C, Marshall J, Soh S, Steger K. Development of a HTRF Kinase Assay for Determination of Syk Activity. Current Chemical Genomics. 1: 20-26. 2008). EGFR and EGFR mutants were obtained from Invitrogen. The assay buffer was composed of 50 mM HEPES (pH 7.0), 5 mM MgCl2, 5mM DTT, 0.1 % NaN3, 0.1 % BSA and 0.1 mM orthovanadate.
The HTRF assays were preformed according to the HTRF Kinease TK kit. Optimization for each enzyme was preformed in 384 well format (data not included). All reagents were dispensed into 1536 well plates.
(1) Enzyme, […] EGFR at 3 nM final
(2) Compound, 22 nl, Library Compounds in 0.128 to 10 mM titration series or control
(3) Reagent, 1.5 ul 10 uM ATP and 0.25 uM substrate final
(4) Incubation for 30 min, Ambient conditions
[…]
In the case of `CNc1cccc2c1C(=O)c1ccccc1C2=O`, the Potency result is “inactive”. For the molecule `Cn1nc(-c2ccccn2)nc2c(=O)n(C)c(=O)nc1-2`, the Potency entry is “inactive”. Consider `Cc1ccc2nc(=O)c(NNc3ccccc3)cnc2c1`, for which the Potency was 708 nM (active). In the case of `Cn1c(=O)[nH]c2nnc(-c3ccc(Cl)c(Cl)c3)nc2c1=O` it was “inactive”.

As to `CCn1c(=O)c2[nH]c(-c3ccccc3)nc2n(CC)c1=O`, the Potency entry is “inactive”.

As for `N#C/C(=C(/N)Sc1ccc(N)cc1)c1ccccc1C(F)(F)F`, the Potency entry is “inactive”.

Consider `COc1ccc(C(=O)c2ccc(Cl)c([N+](=O)[O-])c2)cc1`, for which the Potency entry is “inactive”.

On to `O=C1c2ccccc2C(=O)c2c(NCCCN(CCO)CCO)cccc21`, for which the Potency result is “inactive”. In the case of `Cc1ccc(NNc2c(C)nc3ccccc3nc2=O)cc1` it was 4470 nM (active).

Regarding `Fc1ccc(Nc2ncnc3sc4c(c23)CCC4)cc1F`, the Potency was 70.8 nM (active). In the case of `CN(C)c1cccc2c1C(=O)c1ccccc1C2=O` it was “inactive”. To `Cc1nc2ccccc2nc(=O)c1NNc1ccccc1` belongs 708 nM (active).

For `O=C(Nc1nc(-c2ccccc2)cs1)c1ccc(N2CCOCC2)c([N+](=O)[O-])c1`, the Potency entry was “inactive”. Consider `Cn1nc(-c2ccc(Cl)cc2)nc2c(=O)n(C)c(=O)nc1-2`, for which the Potency entry was “inactive”.

Consider `CS(=O)(=O)CCNCc1nc(-c2ccc3ncnc(Nc4ccc(OCc5cccc(F)c5)c(Cl)c4)c3c2)cs1`, for which the Potency is 8.9 nM (active). Consider `CCN(CC)CCC(=O)Nc1cccc2c1C(=O)c1ccccc1C2=O`, for which the Potency result was “inactive”. To `O=C1c2ccccc2C(=O)c2c1cccc2N1CCCC1` belongs “inactive”.
